Rows were chosen to be rich in hits. Some 7.9% of all compounds tested hit in one or more screens of this group.
Cav3 T inh: blocks human Cav3.2 T-type calcium channel; O95180; Cav3.2-expressing cells, Fluo-4 calcium fluorescence FDSS; hits give low values; B-score at 10 µM; 100,000 tested, 4% active; AID 449739;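 active means single-dose well whose peak fluorescence ratio is a statistical outlier from its plate by either plate-standardised score or position-corrected B-score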
M1 agonist: activates the M1 muscarinic receptor. CHO-M1 cells, Fluo-4 calcium fluorescence, agonist mode; hits give high values. B-score at 10 µM. 64,000 tested, 3% active;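 active means fluorescence rise, raw or as B-score row- and column-corrected plate score, outside the 99.7% band of its plate's samples, either direction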
PLAP act: human PLAP activation; activation fold at 20 µM; AID 696; 96,000 tested, 1.2% active; purified PLAP enzyme, luminescent substrate read-out; hits give high values; P05187; in the data active means activation fold above about 2
Target sequence (P05187 whole entry, looked up): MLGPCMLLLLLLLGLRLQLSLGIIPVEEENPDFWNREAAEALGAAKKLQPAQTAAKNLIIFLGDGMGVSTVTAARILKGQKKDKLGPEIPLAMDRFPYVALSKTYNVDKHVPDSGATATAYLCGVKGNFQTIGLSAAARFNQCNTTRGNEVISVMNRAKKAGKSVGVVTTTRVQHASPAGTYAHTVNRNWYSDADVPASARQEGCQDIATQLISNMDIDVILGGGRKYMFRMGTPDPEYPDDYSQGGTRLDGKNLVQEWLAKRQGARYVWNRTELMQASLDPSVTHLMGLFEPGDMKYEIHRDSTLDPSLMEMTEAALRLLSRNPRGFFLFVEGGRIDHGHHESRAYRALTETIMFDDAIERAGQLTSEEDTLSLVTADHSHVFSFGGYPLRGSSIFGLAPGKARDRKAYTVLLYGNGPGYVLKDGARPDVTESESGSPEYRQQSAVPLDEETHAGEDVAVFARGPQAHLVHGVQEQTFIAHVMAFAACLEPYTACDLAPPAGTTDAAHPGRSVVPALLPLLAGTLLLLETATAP
M1 antag: antagonists of rat M1 muscarinic receptor; P08482; CHO-M1 cells, Fluo-4 calcium, ACh EC80 antagonist mode; hits give low values; B-score at 10 µM; 64,000 tested, 3.4% active; AID 628;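 active means calcium fluorescence response, raw or row-and-column corrected B-score, differing from the plate sample mean either way at a set confidence level, mostly lower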
Her2 expr inh: inhibitors of human Her2 kinase expression | SKBR-3 HER2 protein level, AlphaScreen, 18-24 h; hits give low values | HER2 level % of control, % at 10 µM | 65,000 tested, 0.69% active | P04626;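 active means HER2 level under 5% of the carrier-only control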;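 further: 100% = DMSO carrier and 0% = 500 nM PU-H71 HSP90 inhibitor; lower value means stronger loss of Her2 protein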
An asterisk follows results filed as active; · = no result shown.

SMILES | Cav3 T inh | M1 agonist | PLAP act | M1 antag | Her2 expr inh
COc1ccc(N2C(=O)CN=C2Nc2nc(C)cc(C)n2)cc1 | 0.217 | -0.0109 | 2.3* | 0.527 | 86.2
c1n[nH]c(SCCCCSc2ncn[nH]2)n1 | 0.79 | -1.63 | 2.6* | 0.856 | 82.3
CCC(=O)N1CCN(c2nc3ccccc3s2)CC1 | 0.967 | · | 1.5 | · | ·
CC(C)OC(=O)c1cc2c(ccn2C)n1CC(=O)N1CCC(Cc2ccccc2)CC1 | -7.86* | · | 1.1 | · | ·
CC1CCCCN1CC(=O)Nc1sc2c(c1C#N)CCC2 (stereo not given) | 0.247 | 0.415 | 1.7 | -0.0163 | 68.0
CCOC(=O)C(C)Sc1ncc(OC)c(Sc2ccc(Cl)cc2)n1 (stereo not given) | -4.61 | · | 1.3 | · | ·
CC1C/C(=N/NC(=O)c2cccc(F)c2)c2ccc(O)cc2C1 (stereo not given) | 0.492 | · | 1 | · | ·
CCCN1CCN(C(=O)Cn2cccc2C(=O)c2ccccc2)CC1 | 1.18 | 0.105 | · | -0.112 | 107.1
CC1(c2nnc(-c3cccc(Cl)c3)o2)CC(c2cccc(Cl)c2)=NO1 (stereo not given) | 0.595 | · | · | · | ·
Cc1[nH]n(-c2ccccc2)c(=S)c1C=Nc1cccc([N+](=O)[O-])c1 | 0.925 | · | 1 | · | ·
CCOC(=O)C1CCN(Cc2c(F)cccc2Cl)CC1 | -0.217 | -0.749 | 1 | 0.128 | 127.7
Cn1c(=O)c2c(nc(NC3CCCCC3)n2CC(=O)C23CC4CC(CC(C4)C2)C3)n(C)c1=O | -5.84* | 1.66 | · | 0.49 | 113.8
CSc1nsc(SCCN2C(=O)c3ccccc3C2=O)n1 | -1.07 | 1.19 | 0.9 | 2.34* | 163.8
COCCn1ccc(O)c(Cc2ccccc2)c1=O | 0.283 | · | 0.9 | · | ·
Cc1onc(-c2ccccc2Cl)c1C(=O)N/N=C(\N)COc1ccc(Cl)cc1 | · | · | 1.3 | · | ·
CCOC(=O)Cc1[nH]nc2c1C(C1C=CCCC1)C(C#N)=C(N)O2 (stereo not given) | 2.59 | -0.234 | 2.1* | 0.875 | 78.4
COC(=O)C1=C(C(=O)OC)[C@@H]2N(C)c3ccc(OC)cc3[C@@]23C[C@@H](C(=O)OC)N(S(=O)(=O)c2ccc(OC)cc2)C3=N1 | -0.643 | · | · | · | ·
C=CCNC(=S)NNC(=O)CCC(O)CCCCC (stereo not given) | 0.465 | · | 2.4* | · | ·
C=CCOc1ccc2ccccc2c1CNc1ncn[nH]1 | 0.248 | 1.03 | 1.7 | -0.265 | 105.7
CC(C)CCn1c(CN2CCN(c3cccc(Cl)c3)CC2)nc2c1c(=O)n(C)c(=O)n2C | -5.43 | 0.168 | · | -0.277 | 86.0
COc1ccc(N2CCN(C(=O)CSc3ccccc3)CC2)cc1 | -0.254 | 0.118 | 1 | -0.561 | 114.9
C=C1CCN([C@@H](Cc2ccccc2)C(=O)NC2CCN(Cc3ccccc3)CC2)S(=O)(=O)c2ccccc21 | 1.45 | · | · | · | ·
CC1CCN(C(=O)C2CCN(C(=O)c3cc4sccc4n3Cc3ccc(F)cc3)CC2)CC1 | -4.1* | 1.21 | 1.4 | -1.12 | 40.6
CN(C)c1ccc(NC(=O)CN2CCN(S(=O)(=O)c3cc(Cl)ccc3Cl)CC2)cc1 | -4.12* | -0.523 | 1 | -0.796 | 96.0
CCOC(=O)c1c(C)[nH]c(C(=O)COC(=O)C(C)N2C(=O)C3CCCCC3C2=O)c1C (stereo not given) | -3.22* | · | 1.4 | · | ·
SMILES | Cav3 T inh | M1 agonist | PLAP act | M1 antag | Her2 expr inh
C=CCn1c(COc2ccc3c(c2)CCCC3)nnc1SCC(=O)Nc1cccc(SC)c1 | -4.37* | · | 1.3 | · | ·
CCOc1ccc(N(CC(=O)NC2CCCC2)C(=O)CSc2nnc(COc3ccccc3)o2)cc1 | -5.37* | · | 1.1 | · | ·
COc1cccc(N(C(=O)Cn2nnc(-c3ccc(C)cc3)n2)C(C(=O)NC(C)(C)C)c2c[nH]c3ccccc23)c1 (stereo not given) | -5.61* | · | 1.4 | · | ·
Cn1c(=O)n(Cc2ccccc2)c(=O)c2c1nc1n2CCCN1Cc1ccccc1 | · | 0.439 | 1 | 2.9* | 49.2
C/C(=C\C(=O)c1ccc(C)o1)Nc1ccc(C(=O)O)cc1C | -0.152 | 0.0653 | 1 | 3.04* | 244.6
O=C(CN(Cc1cccs1)C(=O)CNC(=O)c1ccco1)NC1CCCCC1 | 1.38 | -0.5 | 1.1 | 0.151 | 91.4
CCCC(c1nnnn1Cc1ccco1)N1CCC(C(N)=O)CC1 (stereo not given) | -0.0412 | 0.109 | 1.1 | -0.0109 | 111.2
CSc1cccc(NC(=O)C(C)NS(=O)(=O)c2ccc(F)cc2)c1 (stereo not given) | -1.99 | · | 1 | · | ·
CC(=O)n1cc([C@H]2C=C(C(N)=O)O[C@@H](OCc3ccc(CO)cc3)C2)c2ccccc21 | 0.324 | · | · | · | ·
OCCNc1nc(SCc2ccccc2)nc2sc3c(c12)CCC3 | · | · | 1 | · | ·
Nc1ncnc2c1ncn2[C@@H]1O[C@H](CO)[C@@H](O)[C@H]1O | 0.607 | 12.8* | · | -0.345 | 128.5
